Drawing on PubChem BioAssay AID1578 (Sanford-Burnham Center for Chemical Genomics, 2009), this text covers inhibition for 104 molecules.

The whole screen tested about 290,000 compounds, of which about 3,000 (1%) were called active. No stated cut-off is given here; in the data, active means inhibition mostly above about 36% (no sharp cut-off); inactive means mostly below about 34%. The entries come from a sample that favours actives as a whole.

This test is described as follows: NOD1 signaling inhibitors, primary screen, cell-based, luminescence, uHTS (AID 1578).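 Further: HEK-293T reporter cells stimulated with the NOD1 agonist gamma-tri-DAP.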 The settings on record: NOD1-driven NF-kB luciferase reporter cells, at 4 µM, active compounds read high. On the technique in general: Reporter assays use an easily measured gene product as a stand-in for the process of interest.
Consider `Cc1ccc(Cn2nnc3c(=O)n(Cc4cccc(C)c4)cnc32)cc1`, for which the inhibition was 3.6% (inactive).
With `O=C(Oc1ccc2ccc(=O)oc2c1)c1ccc([N+](=O)[O-])cc1`, the inhibition was -9.4% (inactive).
As to `Cc1c(C(C)(C)C)s/c(=N/S(=O)(=O)c2ccccc2)n1C`, the inhibition was 3% (inactive).
Take `Cc1cc(C)c2nc(C(F)(F)F)c(C#N)c(N)c2c1`: the inhibition was 76.9% (active).
As for `C(=N\Nc1ccccn1)/c1ccc2c(c1)OCCO2`, the inhibition was -30.1% (inactive).
As to `Nc1ccc(-c2cc3ccccc3oc2=O)cc1`, the inhibition was 63.5% (active).
Next, `CC1CCCCN1CCNC(=O)c1ccc2c(c1)N(Cc1ccccc1F)C(=O)c1ccccc1S2=O` (centres undefined): -12.3% (inactive); `CCCC/C(O)=C1\C(=O)CCCC1=NCCc1c(C)[nH]c2ccc(OC)cc12`: -7.7% (inactive); `Cc1cc(Cl)ccc1C(=O)C1CCCN(C(=O)c2cnn(C(C)C)c2)C1` (centres undefined): -17.9% (inactive).
In the case of `O=C(c1cccc(F)c1)N1C2C=CC(C2)C1(C(F)(F)F)C(F)(F)F` (centres undefined), the inhibition was 23% (inactive).
Then `CCOC(=O)c1cnc(Nc2nc3ccccc3o2)nc1CN1CCN(C)CC1`, with -1.5% (inactive); and `Cc1ccc(S(=O)(=O)N/N=C/c2ccccc2O)cc1`, with -2.2% (inactive); and `O=c1c2ccccc2cnn1-c1ccc(Cl)nn1`, with -19% (inactive).
Take `CCN(CCO)Cc1cc(=O)oc2c(C)c(C)ccc12`: the inhibition is 8.5% (inactive).
As to `Clc1ccc2c(NCc3ccco3)ncnc2c1`, the inhibition is 16.7% (inactive).
As for `Cc1cc(C)n(-c2nc3ccccc3c(=O)n2OCC#N)n1`, the inhibition was 109% (active).
Turning to `Cc1nc2cc(-c3ccccc3)sc2c(=O)n1N`, the inhibition is 95.4% (active).
With `COc1cc(NC(=O)CC(C)n2ccnc2)cc(OC)c1` (centres undefined), the inhibition is -0.2% (inactive).
Regarding `CCCCCCCN(C(=O)CCl)c1cccc(C)c1`, the inhibition is 57.4% (active).
In the case of `CC(C)N1C/C(=C/c2cccnc2)C(=O)/C(=C/c2cccnc2)C1`, the inhibition was 49.5% (inactive).
On to `COc1ccc(NC(=O)N2CCC(O)(c3cccnc3)CC2)c(OC)c1`, for which the inhibition is 15.9% (inactive).
As for `CN(c1ccccc1)c1ccc(/C=C(\C#N)c2nnc3n2CCCCC3)cc1[N+](=O)[O-]`, the inhibition is 78.8% (active).
Then `COc1ccc(-c2cn[nH]c2-c2ccc(OCc3ccccc3)cc2O)cc1OC`, with 28.5% (inactive).
In the case of `Cc1ccc(S(=O)(=O)N(C)c2cc(S(=O)(=O)N3CCOCC3)c(C)cc2C)cc1`, the inhibition was -26.1% (inactive).
On to `Cc1cccc(NC(=S)NNc2ncc(C(F)(F)F)cc2Cl)c1`, for which the inhibition was 34.9% (inactive).
Turning to `COc1ccc(N(CC(=O)Nc2cc([N+](=O)[O-])ccc2C)S(C)(=O)=O)cc1OC`, the inhibition was 1.1% (inactive).
In the case of `Cc1cc(C)n(C(=O)/C(C#N)=N/Nc2cc(Cl)cc(Cl)c2)n1`, the inhibition is 40.4% (active).
`O=C(C#Cc1ccccc1)c1ccc([N+](=O)[O-])cc1`: the inhibition was 38.4% (inactive).
Regarding `O=C(CSc1nnc(-c2cccnc2)n1Cc1ccccc1)NCc1ccco1`, the inhibition is 8.8% (inactive).
With `COCCn1c(-c2ccc(OC)cc2)cnc1SCC(=O)Nc1cccc2ccccc12`, the inhibition was -37.9% (inactive).
In the case of `C/C(=N\NC(=O)C1CC1(c1ccccc1)c1ccccc1)c1cccc([N+](=O)[O-])c1` (centres undefined), the inhibition was -12.5% (inactive).
Regarding `Oc1c(Br)cc(Br)cc1CNn1cnnc1`, the inhibition is 5.1% (inactive).
As for `Cc1cc(-c2ccc(C)c(S(=O)(=O)NCCCN3CCN(c4ccccc4)CC3)c2)on1`, the inhibition was 17.3% (inactive).
Turning to `O=C1/C(=C/c2cccc([N+](=O)[O-])c2)CSc2ccc(Cl)cc21`, the inhibition was -12% (inactive).
As to `CC(C)N(C(=O)COC(=O)c1ccc(Cl)nc1)C(C)C`, the inhibition was -35.6% (inactive).
On to `CCc1ccc(OCC(=O)NNC(=O)c2nn(CC)c(=O)c3ccccc23)cc1`, for which the inhibition is -23.6% (inactive).
In the case of `CCOc1ccccc1N(CC(=O)NCc1ccco1)C(=O)CCC(=O)Nc1nccs1`, the inhibition was -30.2% (inactive).
With `COc1ccc2[nH]c(=O)c(CN(CC3CCCO3)C(=S)Nc3ccc(C)cc3)cc2c1` (centres undefined), the inhibition was -18.3% (inactive).
On to `Nc1nonc1-n1nnc(C(=O)N/N=C/c2ccccn2)c1CNc1ccccc1`, for which the inhibition was -11.6% (inactive).
Consider `Cc1cccc(C)c1N1CCN(c2nc(N(C)C)oc(=O)c2C#N)CC1`, for which the inhibition was 18.2% (inactive).
With `O=C(CN1C(=O)CC(c2ccccc2)Sc2ccccc21)NCC1CCCO1` (centres undefined), the inhibition was -33.1% (inactive).
As for `CC(C(=O)OCC(=O)c1cccc([N+](=O)[O-])c1)N1C(=O)C2C3CCC(C3)C2C1=O` (centres undefined), the inhibition is -8.4% (inactive).
As for `CC(Sc1n[nH]c(N)n1)C(=O)NC1CCCCC1C` (centres undefined), the inhibition is -7.3% (inactive).
Take `COc1ccccc1NC(=O)Nc1cnccn1`: the inhibition is 111% (active).
Turning to `c1ccc(Sc2cccc3ccccc23)c(CNC2=NCCN2)c1`, the inhibition is -31.1% (inactive).
With `O=C(NCc1cccnc1)/C(=C\c1ccc(-c2ccc(Br)cc2)o1)S(=O)(=O)c1ccccc1`, the inhibition was 106% (active).
Consider `Oc1ccc(N=Nc2c(O)ccc3ccccc23)cc1`, for which the inhibition is 24% (inactive).
In the case of `Cc1ccc(-c2nnn(Cc3nc(N)nc(N4CCOCC4)n3)n2)cc1`, the inhibition was 5.1% (inactive).
In the case of `Cc1nn(Cc2c(F)c(F)c(F)c(F)c2F)c(C)c1NC(=O)c1c([N+](=O)[O-])c(C)nn1C`, the inhibition is 10.1% (inactive).
In the case of `OCCC1CN(Cc2cccc(-c3ccco3)c2)CCN1Cc1ccsc1` (centres undefined), the inhibition was -17.2% (inactive).
With `Cc1cc2ccccn2c1C(=O)c1ccc(C#N)cc1`, the inhibition was 2% (inactive).
Consider `COc1cc2ccccc2cc1C(=O)Nc1ccc(N2CCN(C(=O)C(C)C)CC2)cc1`, for which the inhibition is 17.8% (inactive).
With `CS(=O)(=O)c1ccc(Cl)c(NC(=O)CCc2ccccc2)c1`, the inhibition was -34.6% (inactive).
`CCNC(=S)Nc1ccc(N(c2ccccc2)C(C)C)cc1`: the inhibition is -9.8% (inactive).
Regarding `CN1c2ccsc2/C(=N/Nc2ccc(F)cc2)CS1(=O)=O`, the inhibition was -1.7% (inactive).
In the case of `COc1ccccc1N(C(C)=O)c1nc(C)cc(C)c1C#N`, the inhibition is -33.1% (inactive).
As to `CCCCN1CN(S(=O)(=O)c2ccc(OC)cc2)c2nc3ccccc3nc21`, the inhibition was -13.8% (inactive).
`O=C(CCCn1c(=O)[nH]c2ccccc2c1=O)Nc1ccc(F)cc1`: the inhibition is -2.3% (inactive).
For the molecule `O=C(Nc1nc2cc3c(cc2s1)OCCO3)c1cccc(N2C(=O)CCC2=O)c1`, the inhibition was -14.7% (inactive).
Next, `CC(=O)NC1=C(NC2CCS(=O)(=O)C2)C(=O)c2ccccc2C1=O` (centres undefined): -32.3% (inactive).
`COc1ccc2nc(Nc3nc(CSc4nc5ccccc5[nH]4)cc(=O)[nH]3)nc(C)c2c1`: the inhibition was -25.6% (inactive).
As to `C=CCNc1nnnc2c1sc1nc(N3CCOCC3)c3c(c12)CCCC3`, the inhibition is -1.1% (inactive).
For `Cc1cc2oc(=O)cc(Cn3ncc(Cl)c(Cl)c3=O)c2cc1Cl`, the inhibition is 56.2% (active).
For the molecule `Clc1ccc(-n2ncc3c(N4CCCC4)ncnc32)cc1`, the inhibition was 39.9% (inactive).
Consider `COc1ccc(OC(=O)N2CCOCC2)cc1`, for which the inhibition was -16.5% (inactive).
Turning to `CCOc1ccc(C(=O)N/N=C(\c2ccccc2)c2ccccn2)cc1`, the inhibition is 63.3% (inactive).
Regarding `O=C(N/N=C/c1ccccc1)c1ccc(-c2ccccc2)cc1`, the inhibition is -17.2% (inactive).
Regarding `Fc1cccc2sc(Nc3nnc(-c4ccccc4)o3)nc12`, the inhibition is 52.7% (inactive).
Then `CCN(CC)S(=O)(=O)c1cc(NC(=O)CCCOc2ccc(C(C)=O)cc2)ccc1C`, with 6.3% (inactive).
With `Cc1sc2ncnc(SCC(=O)Nc3nc(-c4ccc(F)c(F)c4)cs3)c2c1C`, the inhibition is -40.3% (inactive).
For the molecule `C=CCN=c1scc(-c2ccc3c(c2)NC(=O)CO3)n1/N=C(\C)c1ccccn1`, the inhibition was 50.6% (active).
In the case of `Cc1ccc(OCc2nnc(SCC(N)=O)n2N)cc1`, the inhibition was -1.8% (inactive).
Turning to `CCN(CC)S(=O)(=O)c1cc(NC(=O)Cn2cnc3ccccc3c2=O)ccc1C`, the inhibition is -1.6% (inactive).
On to `O=C1Nc2cccnc2N(C(=O)CCl)c2ccccc21`, for which the inhibition was 50.5% (active).
For `CCOC(=O)N1CCN(CC(O)COc2c(C)cccc2C)CC1` (centres undefined), the inhibition is 24.9% (inactive).
Then `CCCCCn1c2c(c(=N)c3ccccc31)CCC2`, with -13.6% (inactive); and `CCN(CC)C(=O)c1ccc(Nc2nnc(-c3ccc(O)cc3)c3ccccc23)cc1`, with 72.7% (active).
Consider `O=C(CCc1ccccc1O)N/N=C/c1ccc(Sc2cccc3cccnc23)o1`, for which the inhibition is 89.3% (active).
As for `CC1CCc2c(sc3ncn(CC(=O)N=Nc4c(O)[nH]c5ccccc45)c(=O)c23)C1` (centres undefined), the inhibition was 4% (inactive).
As for `CCCN(CC(=O)Nc1ccc(C(C)=O)cc1)CC(=O)Nc1ccccc1C`, the inhibition is -32.2% (inactive).
As to `CN(C)CCOc1cccc(Cl)c1`, the inhibition was -12.3% (inactive).
As for `Cc1cccc(C)c1OCc1cc(C(=O)N2CCC(c3ccncc3)CC2)no1`, the inhibition is 6.6% (inactive).
Regarding `ON1C(c2ccc(Cl)cc2Cl)N(O)[C@H]2CCCC[C@H]21` (some centres undefined), the inhibition is -8.4% (inactive).
Consider `CC(NC(=O)CN1CCCC1)C12CC3CC(CC(C3)C1)C2` (centres undefined), for which the inhibition is 1.9% (inactive).
Consider `Cc1ccc(NC(=O)Nc2cnc3ccccc3c2)cc1`, for which the inhibition was -44.8% (inactive).
Turning to `COc1cccc(NC(=O)N2CCCC(C(=O)NCc3ccc(F)cc3)C2)c1` (centres undefined), the inhibition was -13.5% (inactive).
Then `Cc1ccc(C(=O)N2CCCC(C(=O)c3ccc(Oc4ccccc4)cc3)C2)cn1` (centres undefined), with 61% (active); and `O=C1CCCCN1CCC(=O)N1CCCC(N2CCN(c3ccccc3)CC2)C1` (centres undefined), with -1% (inactive); and `CCOC(=O)C(c1ccccc1)C(Nc1ccc(F)cc1)c1ccccn1` (centres undefined), with -2% (inactive).
Next, `O=C(CN1CCCCC1)NNC(=O)c1cccc(Br)c1`: 5.1% (inactive).
In the case of `O=C(Nc1ccc(Br)cc1)c1cc(-c2ccc3c(c2)OCO3)on1`, the inhibition is -33.8% (inactive).
Next, `CCOC(=O)[C@@H]1[C@H]2COc3ccc(Br)cc3[C@H]2N2C(=O)N(c3ccc(C)cc3)C(=O)[C@]12C`: -18.3% (inactive).
As for `CCCCC(CCCC)=N/N=C/c1c(O)n(CC)c2cc(C3=NNC(=O)CC3)ccc12`, the inhibition was -49.6% (inactive).
With `CS(=O)(=O)N1CCN(c2ccccc2NC(=O)c2ccc(-c3ccc(Br)cc3)o2)CC1`, the inhibition was -21.7% (inactive).
Turning to `Cc1ccc(C(=O)N(CC(=O)NC2CCCCC2)c2ccccc2F)s1`, the inhibition was -27% (inactive).
Regarding `Cc1sc2ncn(CC(=O)NCCCC(=O)N3CCCCC3)c(=O)c2c1C`, the inhibition is 12.4% (inactive).
Next, `O=C1CC(N(CCc2ccccc2)C(=S)Nc2ccccc2)C(=O)N1c1ccc(Br)cc1` (centres undefined): -50% (inactive); `COc1cccc2c1OC1(C)CC2/C(=C(\C)O)C(=O)N1` (centres undefined): -20.8% (inactive).
In the case of `O=C(CCc1nnc(CCC2CCCCC2)o1)NCCc1ccccn1`, the inhibition is -21.2% (inactive).
As for `CCn1ncc([N+](=O)[O-])c1C(=O)n1nc(C)cc1C`, the inhibition is -22.7% (inactive).
For `CN1CCN(S(=O)(=O)c2ccc(Sc3nnnn3-c3ccccc3)c([N+](=O)[O-])c2)CC1`, the inhibition is 93.5% (active).
For the molecule `O=C(O)c1cccc(NC(=S)N/N=C/c2cccc(O)c2)c1`, the inhibition was -6.8% (inactive).
For the molecule `O=[N+]([O-])c1cc(C(F)(F)F)ccc1Sc1ccccn1`, the inhibition is -1.5% (inactive).
`Cc1cccc(N2C(=O)C3C4C=CC(CC4)C3C2=O)c1` (centres undefined): the inhibition is -21.6% (inactive).

A word on the inhibition: it is the change of the read-out against control, counted positive when it falls.
